# ELG1 genotoxic = qHTS screen for small molecules that induce genotoxicity in human embryonic kidney (HEK293T) cells expressing luciferase-tagged ELG1 | Potency, µM (top dose mostly 46 µM), inactives show top-dose activity change, positive = activation, most hits filed as activators | AID 504466, 2011 | HEK293T ELG1-luciferase reporter, luminescence, 16 h | actives 1.3% (n = 330,000); further: % of control where 0% means no effect; nearly all actives have a fitted effect of over 60% in size
#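 After overnight (16 hr) compound treatment at 37 °C, ELG1-luciferase HEK293T cells were lysed with ONE-Glo; luminescence quantified 30 min later at room temperature.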
# FLuc modulator = qHTS profiling assay for firefly luciferase inhibitor/activator using purifed enzyme and Km concentrations of substrates (counterscreen for miR-21 project); actives 6.9% (n = 360,000); Potency, µM (series often up to 57.5 µM), for inactives: top-dose activity change, negative = inhibition, usual class: inhibitors; purified FLuc, Km substrates, luminescence inhibition;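 further: plate controls were vehicle for no effect and reference inhibitor for full effect; nearly all actives have a fitted effect of over 55% in size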
# Target sequence (P08659 whole entry, looked up): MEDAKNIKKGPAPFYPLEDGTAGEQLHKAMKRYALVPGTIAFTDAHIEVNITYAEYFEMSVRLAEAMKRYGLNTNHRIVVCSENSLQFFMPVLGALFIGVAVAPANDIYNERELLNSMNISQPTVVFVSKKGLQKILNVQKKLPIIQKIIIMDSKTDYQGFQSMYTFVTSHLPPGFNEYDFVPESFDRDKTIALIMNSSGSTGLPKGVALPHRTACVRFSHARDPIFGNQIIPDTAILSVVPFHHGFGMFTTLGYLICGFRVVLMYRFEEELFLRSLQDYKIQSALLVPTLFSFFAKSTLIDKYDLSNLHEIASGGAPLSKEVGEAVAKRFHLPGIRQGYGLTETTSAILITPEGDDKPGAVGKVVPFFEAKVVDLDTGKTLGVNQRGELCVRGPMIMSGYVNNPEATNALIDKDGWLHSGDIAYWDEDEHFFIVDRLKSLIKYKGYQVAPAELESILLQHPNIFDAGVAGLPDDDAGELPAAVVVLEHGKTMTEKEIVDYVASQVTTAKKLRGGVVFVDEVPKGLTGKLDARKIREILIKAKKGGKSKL
#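 Purified P. pyralis luciferase (10nM final) with 10uM D-luciferin and 10uM ATP (Km levels) in 50mM Tris acetate pH 7.5, 10mM Mg acetate, 0.01% Tween-20, 0.05% BSA; qHTS 6-point titration, ~60 µM downward; luminescence read.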
# NPC1 promoter act = qHTS Assay for NPC1 Promoter Activators; actives 2.4% (n = 320,000); Huh7 NPC1 promoter luciferase reporter, 24 h; Potency, µM (highest dose often 9.22 µM), without a hit: top-dose activation, hits mostly activators; further: % of control where 0% means no effect; nearly all actives have a fitted effect of over 60% in size
#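 Luminescence from an NPC1 promoter-driven luciferase reporter in stably transfected Huh7 cells was measured after 24 h compound treatment at 37 °C, followed by 10 min ambient incubation with luciferase detection reagent.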
# SMN2 splice up = qHTS Assay for Enhancers of SMN2 Splice Variant Expression. HEK293 SMN2-luciferase splicing reporter, luminescence, 30-36 h. Potency, µM (series often up to 46.1 µM), without a hit: at the top dose activity change, positive = activation, most hits filed as activators. actives 2.8% (n = 210,000); further: % of control where 0% means no effect; nearly all actives have a fitted effect of over 55% in size
#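 qHTS luciferase splicing reporter: luminescence rises when SMN2 exon 7 is included in transfected HEK293 cells. Compound exposure lasted 30-36 h at 37C, with 4.5 mM final sodium butyrate as control, followed by a ONE-Glo read.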
# KinaseGlo FLuc = Counterscreen for Luciferase (Kinase-Glo TM) Inhibition; Kinase-Glo luciferase, ATP luminescence, 8 min; Luciferin 4-monooxygenase (Photuris pensylvanica), Q27757; actives 0.28% (n = 200,000); Potency, µM (highest dose often 38.3 µM), for inactives: at the top dose activity change, negative = inhibition, usual class: inhibitors; AID 1379, 2008; further: on the % scale 0 is the no-effect control and ±100 the full control effect; nearly all actives have a fitted effect of over 60% in size
#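 Compounds were added to a substrate mix at pH 7.2 (50 mM imidazole, 10 uM ATP, within the enzyme's linear range), followed by Kinase-Glo detection reagent; luminescence was measured after 8 minutes at ambient temperature.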
# Rab9 promoter act = qHTS Assay for Rab9 Promoter Activators; Huh7 Rab9 promoter-luciferase reporter, luminescence, 24 h; Potency, µM (top dose mostly 9.22 µM), for inactives: top-dose activation, negative = inhibition, usual class: activators; actives 2.8% (n = 320,000); AID 485297, 2010; further: % of control where 0% means no effect; nearly all actives have a fitted effect of over 60% in size
#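 Rab9 promoter-driven luciferase in stably transfected Huh7 cells; 1500 cells/well rested 2 h, exposed to compound in DMSO for 24 h at 37 °C, 5% CO2. Luminescence read 10 min after adding luciferase reagent at ambient temperature.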
# Starred values were filed as active, the others as inactive; ? = inconclusive; . = no result shown; [ ] = another dose, or the depositor's remark. An excerpt weighted towards active compounds, which were near 7.4% of everything screened. The call rests on the fitted dose curve; in most records, active means well fitted curve in the direction sought with a large enough effect; inconclusive means small, poorly fitted or top-dose-only effect, or another doubt; inactive means no such curve, though single readings can be large; an effect the other way counts as inactive or inconclusive. Potency means the concentration at half of the fitted maximal effect.
SMILES,ELG1 genotoxic,FLuc modulator,NPC1 promoter act,SMN2 splice up,KinaseGlo FLuc,Rab9 promoter act
Cc1ccc2sc(-c3ccc(N)cc3)nc2c1,.,0.17µM*,.,0.63µM*,.,.
CCN(CC)C(=O)c1sc(NC(=O)c2c(OC)cccc2OC)c(C#N)c1C,0%,-16%,0%,15%,-3%,-1%
CCN1CCN(c2cc(C)c3cc(NC(=O)c4ccncc4)ccc3n2)CC1,-7%,-2%,0%,-12%,0%,1%
O=C(N/N=C/c1ccc2c(c1)OCCO2)c1ccncc1,7%,9.5µM*,-2%,.,.,-2%
COc1ccc(C(=O)/C=C/c2cn(CN3CCN(C)CC3)c3ccccc23)cc1,?,6µM*,21%,-55%,-3%,27%
COc1ccc(Nc2cccc3ccccc23)cc1,9%,27µM*,19%,.,.,?
CCOC(=O)C1CCCN(CC(=O)N(C)c2c(N)n(Cc3ccccc3)c(=O)[nH]c2=O)C1 (stereo not drawn),0%,.,.,.,.,.
CC(C)=CC(=O)NCCc1ccccc1,.,13µM*,.,13µM*,?,.
O=c1oc2ccccc2cc1-c1csc(Nc2nc3c(F)cccc3s2)n1,3%,-19%,16%,-28%,-3%,-2%
Cc1cc(=O)n2[nH]c(-c3ccccc3Cl)cc2n1,-1%,24µM*,2%,-14%,0%,8%
O=c1c(O)c(-c2ccccc2)oc2ccc3occc3c12,.,.,.,-23%,-1%,.
CCOc1cccc(C(=O)Nc2nccs2)c1,?,15µM*,?,?,-4%,?
COc1ccc(-c2cc(C(=O)OCC(=O)c3c(N)n(C)c(=O)n(C)c3=O)c3ccccc3n2)cc1,2%,7.6µM*,-1%,-5%,0%,14%
Cc1ccc(-c2nc(Nc3ccccc3)n[nH]2)cc1,0.65µM*,1.7µM*,0.89µM*,3.5µM*,1%,0.71µM*
Cc1cccc(N2CCN(C(=O)c3ccc4c(c3)CCN4S(C)(=O)=O)CC2)c1C,-8%,6%,-5%,.,.,-9%
Cc1ccc(NC(=O)c2cc3nc(-c4ccccc4)cc(-c4ccccc4)n3n2)cc1,.,7%,.,15%,.,.
COc1ccc(CC(=O)Nc2nc3ccccc3[nH]2)cc1,-1%,-2%,30%,.,.,23%
COc1ccc(/C(C)=N\NC(=O)CSc2nnc(C)s2)cc1,4%,-17%,-1%,1%,-1%,0%
CC(C)[C@H](NC(=O)c1ccccc1F)C(=O)OCC(=O)NC1CC1,1%,.,.,.,.,.
COC(=O)CCn1c(C)cc(C(=O)COc2ccccc2C(N)=O)c1C,-16%,?,-20%,-32%,-3%,-13%
Cc1cccc(NC(=O)c2cnn3ccccc23)c1C,15%,?,?,.,.,?
CSc1cccc(NC(=O)c2ccccn2)c1,?,11µM*,?,?,-11%,4µM*
Cc1c(C(=O)NCc2cccnc2)sc2nc(-c3ccccc3)cn12,?,24µM*,23%,.,.,?
CC(C)N(Cc1ccccc1)C(=O)CN1c2cccc3cccc(c23)S1(=O)=O,-9%,.,.,.,.,.
Clc1ccccc1/C=N/NC1=Nc2cccc3cccc1c23,16µM*,0.85µM*,?,5.6µM*,0%,4.5µM*
O=C(c1cccs1)c1no[n+]([O-])c1C(=O)c1cccs1,?,-22%,-42%,.,-3%,-40%
Cc1cc(C)n2nc(C(=O)N/N=C/c3cn(C)nc3C)nc2n1,2%,4%,-4%,.,.,-7%
O=C(Nc1nccs1)c1ccccc1Br,7%,?,6%,.,.,27%
O=C(/C=C/c1ccccc1Cl)Nc1cccc(S(=O)(=O)NC2=NCCCCC2)c1,5%,1.2µM*,?,14µM*,3%,?

# Screening data (PubChem BioAssay)
